Usually inhibition stands for the drop in the measured response relative to a control, in per cent.

The whole screen tested about 65,000 compounds, of which about 85 (0.1%) were called active. What follows is part of a selection rich in actives, with near analogues and random picks from the rest. Unmarked numbers belong to inactive results. Rule as the data show it: active = inhibition above about 50%; inactive = the rest.

In the assay the target is M-phase inducer phosphatase 2 (Homo sapiens) (UniProt P30305). Put plainly: human Cdc25B tyrosine phosphatase blockers – biochemical, OMFP fluorescence, catalytic domain, primary screen (AID 368). Particulars: recombinant Cdc25B, OMFP fluorescence Ex485/Em525; hits give high values;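 compounds tested at 10 µM final in the well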.
Sequence of M-phase inducer phosphatase 2 (Homo sapiens) (P30305 whole entry, looked up, the tested form may be a part): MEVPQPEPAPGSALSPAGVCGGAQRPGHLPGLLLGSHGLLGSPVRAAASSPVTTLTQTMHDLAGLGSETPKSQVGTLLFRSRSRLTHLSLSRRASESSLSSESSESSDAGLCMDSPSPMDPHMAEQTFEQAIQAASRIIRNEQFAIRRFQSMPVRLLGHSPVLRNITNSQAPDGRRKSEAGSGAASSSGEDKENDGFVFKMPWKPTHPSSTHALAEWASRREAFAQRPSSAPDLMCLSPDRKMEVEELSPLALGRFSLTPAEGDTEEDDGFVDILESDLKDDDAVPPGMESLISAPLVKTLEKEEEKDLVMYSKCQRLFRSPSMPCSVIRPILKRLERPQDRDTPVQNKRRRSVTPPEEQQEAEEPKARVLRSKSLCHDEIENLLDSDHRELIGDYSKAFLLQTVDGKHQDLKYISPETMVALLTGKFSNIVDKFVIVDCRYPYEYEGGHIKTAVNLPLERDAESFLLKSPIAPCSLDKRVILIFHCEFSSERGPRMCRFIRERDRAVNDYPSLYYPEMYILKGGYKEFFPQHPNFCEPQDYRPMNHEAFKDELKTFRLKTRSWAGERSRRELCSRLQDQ
Take `O=S(=O)(c1ccc2ccccc2c1)N1CCN(S(=O)(=O)N2CCOCC2)CC1`: the inhibition is -4.37%.
Turning to `CCOc1cc(NC(=O)c2ccco2)c(OCC)cc1NC(=O)COc1ccccc1`, the inhibition was 2.37%.
Consider `Cc1cccc(OCc2nnc(SCc3nc4cc(C(F)(F)F)ccc4c(=O)[nH]3)o2)c1`, for which the inhibition is 4.99%.
Take `COc1ccc(C(=O)NCCc2ccc(S(N)(=O)=O)cc2)cc1OC`: the inhibition is -4.01%.
`CC(=O)c1cc2c(cc1N)OCO2`: the inhibition is 5.42%.
In the case of `COC(=O)c1ccc(NC(=O)CN(c2ccc(C)cc2)S(=O)(=O)c2c(C)n[nH]c2C)cc1`, the inhibition is 5.5%.
Consider `C=CCNC(=O)C1CC=CCC1C(=O)O` (centres undefined), for which the inhibition was -12.3%.
Regarding `COc1cc2cc(CN(CCN3CCCC3)C(=O)Nc3ccccc3Cl)c(=O)[nH]c2cc1OC`, the inhibition was -1.08%.
Consider `O=C(CC(NS(=O)(=O)c1ccc(Cl)cc1)c1ccco1)NC1CCCC1` (centres undefined), for which the inhibition is -20.3%.
`C=CCNc1nnc(SCC(=O)N2CCCCC2)c2ccccc12`: the inhibition is -10.6%.
The result for `Cc1ccc(-c2csc3nnc(SCC(=O)NCc4ccco4)n23)cc1` reads -17.7%.
For `NS(=O)(=O)c1ccc(NS(=O)(=O)/C=C/c2ccccc2)cc1`, the inhibition was 4.88%.
Regarding `CCOC(=O)c1[nH]cnc1C(=O)NC1CCCCC1`, the inhibition is -0.873%.
`c1ccc2c(NCC3CCCO3)nc(-c3ccncc3)nc2c1` (centres undefined): the inhibition was 1.5%.
Regarding `CC1Cc2ccccc2N1C(=O)Cn1cnc2ccccc2c1=O` (centres undefined), the inhibition is -1.71%.
For `O=C(O)CC(Cn1cnnn1)c1ccccc1` (centres undefined), the inhibition is -6.9%.
In the case of `O=c1c(F)cn(C2CCCO2)c(=O)n1Cc1ccccc1Cl` (centres undefined) it was 1.39%; in that of `CC(=O)c1c(C)c[nH]c1C`, -2.46%; in that of `CC(=O)OCc1cc2cc(C)ccc2[nH]c1=O`, 8.17%.
In the case of `c1nnc2c3c4c(sc3ncn12)CCC4`, the inhibition was 0.998%.
As for `COc1ccc(NS(=O)(=O)c2ccc(NC(C)=O)cc2)cc1OC`, the inhibition is -8.27%.
Take `COc1ccc(-c2cc3n(n2)CCc2nc4ccccc4n2-3)cc1`: the inhibition is -0.418%.
In the case of `Cc1noc(C)c1C(=O)NC(C)c1ccc2c(c1)OCO2` (centres undefined) it was -2.76%; in that of `O=C(O)CSC(NC(=O)c1cccnc1)(C(F)(F)F)C(F)(F)F`, -2.28%; in that of `CC(C)C1Cc2c(sc3c2c(=O)n(-c2ccccc2)c2nncn32)CO1` (centres undefined), -39.8%.
In the case of `COc1cc(OC)c(C(=O)Nc2ccc(N(C)C)cc2)cc1OC`, the inhibition is 4.05%.
Take `CCOc1ccccc1N(CC(=O)NC1CCCCC1)C(=O)CCCC(=O)Nc1ccccn1`: the inhibition was -10.5%.
As to `O=c1c2ccccc2oc2nc3n(c(=O)c12)CCCS3`, the inhibition is -1.25%.
On to `CC1OC2C(OC1C)N(S(C)(=O)=O)CCN2S(C)(=O)=O` (centres undefined), for which the inhibition is -4.42%.
`O=C(O)c1cscn1`: the inhibition was 5.38%.
As to `NC(=O)C1CC=CCC1C(=O)OCC(Cl)=C(Cl)Cl` (centres undefined), the inhibition was -7.55%.
In the case of `C=CCn1c(SCC(=O)NC23CC4CC(CC(C4)C2)C3)nc(O)cc1=O` it was 2.29%.
In the case of `O=C1NC(Nc2nc3ccccc3s2)(C(F)(F)F)C(=O)N1C1CCCCC1` (centres undefined), the inhibition was -0.883%.
Turning to `CCn1c(NCCc2ccc(OC)c(OC)c2)nc2c1c(=O)n(C)c(=O)n2C`, the inhibition is 7.88%.
Turning to `CC1(N2CCOCC2)CC2(O)C(=[N+]1[O-])CCc1nonc12` (centres undefined), the inhibition was -12.9%.
In the case of `COc1ccc(S(=O)(=O)N(CCCN2CCCC2=O)Cc2cc3c(C)ccc(C)c3[nH]c2=O)cc1`, the inhibition is 4.58%.
In the case of `CCc1c(C)n([O-])c2c([n+]1=O)CCCCC2` it was -6.36%; in that of `Cc1ccc(C)c(N(CC(=O)NCc2ccco2)C(=O)CCC(=O)Nc2ccccn2)c1`, 0.139%; in that of `COc1ccc(C(=O)c2oc3ccc(Br)cc3c2NC(C)=O)cc1`, 1.8%.
In the case of `CC1CCCCC1NC(=O)CSc1nnc(N)s1` (centres undefined) it was -11.7%.
In the case of `COc1cccc(N(CC(=O)Nc2cccc(F)c2)S(C)(=O)=O)c1` it was -4.86%; in that of `C=CCn1c(=N)n(CC(O)COc2ccc(OC)cc2)c2ccccc21` (centres undefined), 0.106%.
For the molecule `CCOC(=O)c1sc2nc(CSCC(=O)OCc3ccc(C(=O)OC)o3)[nH]c(=O)c2c1C`, the inhibition is -1.69%.
On to `Cc1ccc(C(c2nnnn2CS(=O)(=O)c2ccc(C)cc2)N2CCC(C(N)=O)CC2)cc1` (centres undefined), for which the inhibition was -6.28%.
In the case of `COc1ccc(N2CC(C)Cn3c2nc2c3c(=O)n(Cc3ccccc3F)c(=O)n2C)c(OC)c1` (centres undefined) it was 2.66%; in that of `CS(=O)(=O)N(Cc1nc2sc3c(c2c(=O)[nH]1)CCCC3)C1CCCCC1`, -20%.
`CN1C(=O)c2ccc(NC(=O)c3c(F)c(F)c(F)c(F)c3F)cc2C1=O`: the inhibition is 2.43%.
Take `C=CCNC(=O)CSc1nc2sc(C)c(C)c2c(=O)[nH]1`: the inhibition was -5.03%.
In the case of `Cc1ccnc(N2CCCC(C(=O)Nc3cc(F)ccc3C)C2)n1` (centres undefined) it was 12.7%.
